Screening results: PubChem, The Scripps Research Institute Molecular Screening Center
The list is not random: actives were taken first. Their share in the collection is about 0.84%.
NCOA2 inhibitor: human SRC2 (NCOA2) inhibition. Q15596. HEK293 GAL4-SRC2 luciferase reporter, luminescence. inhibition, % at 9 µM. hit rate 0.17% among 370,000. AID 651957;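 active = inhibition above the mean inhibition of all tested compounds plus 3 SD, set per campaign, cut at about 52% in these data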;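 also: 0% = DMSO treated cells and 100% = cells given Gossypol at 36 µM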
NR5A2 inv ag: suppresses constitutive activity of human LRH-1; inhibition, % at 3.6 µM; HEK293T StAR-luciferase reporter, LRH-1 transfected, 24 h; hit rate 0.13% among 360,000;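 active = inhibition above the mean inhibition of all tested compounds plus 3 SD, cut at about 73% in these data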;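 also: 0% = DMSO wells and 100% = reporter-only cells lacking LRH-1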
NCOA3 inh: inhibitors of human steroid receptor coactivator 3 (SRC3); HEK293 GAL4-SRC3 luciferase reporter, luminescence; inhibition, % at 3.6 µM; hit rate 0.17% among 360,000; AID 588352;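 active = inhibition above a per-campaign cutoff, the mean of all compounds plus 3 SD, cut at about 60% in these data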;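 also: 0% = DMSO-treated cells and 100% = gossypol-treated cells at 36 µM; higher means less SRC3-driven luciferase light from the GAL4 reporter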
NR2F2 inh: inhibitors of human COUP-TFII (NR2F2) | hit rate 0.7% among 370,000 | inhibition, % at 8.6 µM | HEK293T NGFI-A luciferase reporter, luminescence | P24468;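 active = inhibition above a per-plate cutoff, mean inhibition of test wells between control levels plus 3 SD, cut at about 38% in these data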;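 also: cells cotransfected with COUP-TFII expression vector driving the NGFI-A reporter; 0% = median of COUP-TF2 test wells and 100% = reporter-only cells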
Target sequence (P24468 whole entry, looked up): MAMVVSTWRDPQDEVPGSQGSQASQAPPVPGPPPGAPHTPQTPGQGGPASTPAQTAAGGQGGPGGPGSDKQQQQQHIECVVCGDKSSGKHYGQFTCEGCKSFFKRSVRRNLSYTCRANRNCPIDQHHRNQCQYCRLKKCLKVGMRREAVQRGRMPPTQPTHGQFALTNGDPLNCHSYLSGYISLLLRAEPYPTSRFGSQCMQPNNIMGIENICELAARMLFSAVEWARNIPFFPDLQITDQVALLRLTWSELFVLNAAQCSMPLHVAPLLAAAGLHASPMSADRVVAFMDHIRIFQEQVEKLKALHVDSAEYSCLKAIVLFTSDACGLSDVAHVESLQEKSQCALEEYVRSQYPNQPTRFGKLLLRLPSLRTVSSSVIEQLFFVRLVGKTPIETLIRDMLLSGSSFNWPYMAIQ
SRC1 inh: human NCOA1 inhibition. Q15788. HEK293 GAL4-SRC1 luciferase reporter, luminescence. inhibition, % at 3.6 µM. hit rate 0.12% among 360,000. AID 588354;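 active = inhibition above the campaign mean plus 3 SD, with each screening campaign given its own cutoff, cut at about 60% in these data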;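 also: 0% = DMSO treated cells and 100% = gossypol at 36 µM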
VP16 Luc counter: VP16 inhibition counter-screen for COUP-TFII; shares compounds with NR2F2 inh; HEK293 Gal4-VP16 luciferase reporter, luminescence; inhibition, % at 8.5 µM; hit rate 25% among 2,500; AID 687007; in the data active = inhibition above about 13%
NR2F2 inh conf: confirmation of human COUP-TFII (NR2F2) inhibitors | inhibition, % at 8.5 µM | hit rate 45% among 2,500 | AID 687008 | shares compounds with NR2F2 inh | HEK293 NGFI-A luciferase reporter, luminescence;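 active = mean inhibition over three repeats above a set limit taken from the earlier primary screen, cut at about 38% in these data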;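 also: 100% = cells given the luciferase reporter alone without the COUP-TF2 vector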
The depositor's hits bear a star; i = inactive; x = no result shown; ! = not active in a repeat.

SMILES	NCOA2 inhibitor	NR5A2 inv ag	NCOA3 inh	NR2F2 inh	SRC1 inh	VP16 Luc counter	NR2F2 inh conf
C/C(CC(C)(C)C1CCCCC1)=N\NC(N)=S	40	70	62*	59*	41	17*	64*
Cc1oc(-c2ccc(Cl)cc2)nc1CSCC(=O)NC1CCN(Cc2ccccc2)CC1	-7	26	11	52*	9	15*	57*
CC(COc1cccc(Br)c1)CN1CCC(C(O)(c2ccccc2)c2ccccc2)CC1 (centres undefined)	-8	x	x	-7	x	x	x
Nc1ccn(C2OC(CO)C(O)C2O)c(=O)n1 (centres undefined)	-7	2	29	3	43	x	x
Cc1ccc(Nc2cc(C)nc(NCc3ccccc3)n2)cc1	8	18	14	29	20	x	x
Cc1ccc(CN2CCCCC(NC(=O)Nc3ccccc3-c3ccccc3)C2=O)cc1 (centres undefined)	-21	x	x	15	x	x	x
O=C(Nc1ccncc1)c1ccc(Cl)c(S(=O)(=O)N2CCCC2)c1	-5	24	10	46*	-3	-2	14
CC(Oc1ccc(Br)cc1Cl)C(=O)Nc1ccncc1 (centres undefined)	13	19	20	45*	3	6	30
c1ccc(CN2CCC(N3CCN(Cc4ccc5c(c4)OCO5)CC3)CC2)cc1	17	23	5	38*	-15	1	8
CC[n+]1c(/C=C/c2c[nH]c3ccccc23)ccc2cc(C)ccc21	-10	x	x	38*	x	4	52*
NC(=O)c1nnn(Cc2cc(Cl)c(C(=O)c3ccc(Cl)cc3)c(Cl)c2)c1N	7	34	x	55*	x	5	54*
O=[N+]([O-])c1ccc(Nc2ccccc2)c2nonc12	-16	3	12	10	-1	x	x
Cc1ccc(-c2nnc(SCC(=O)Nc3ccccc3F)o2)cc1	62*	32	9	64*	33	24*	40*
Cc1[nH]c2ccccc2c1/C=N/Nc1nncn1N	17	-21	-34	92*	-33	-70	-35
CC(C)CNC(=O)OCc1cn(Cc2ccc(F)cc2F)nn1	-14	x	x	-1	x	x	x
O=C(Nc1ccccc1Oc1ccccc1)NC1CCCCN(Cc2cccc(Cl)c2)C1=O (centres undefined)	-32	x	x	14	x	x	x
COC(=O)[C@H](C(C)C)N(CCCc1cn(Cc2ccc(C)cc2)nn1)S(=O)(=O)c1ccc(F)cc1Br	14	x	x	-7	x	x	x
CC(=O)NC1CCCCN(C)C1=O (centres undefined)	-6	x	x	15	x	x	x
COc1cc(CNc2ncnc3c2ncn3[C@H]2CN(Cc3ccc(-c4ccccc4)cc3)C[C@@H](CO)O2)cc(OC)c1OC	10	33	13	59*	12	4	48*
C=C1C(=O)O[C@H]2[C@H]1[C@H](OC(=O)/C(C)=C\C)C[C@]1(CO1)[C@@H]1[C@H](OC(C)=O)C=C(C)[C@]21O	-30	-4	-9	-4	-13	x	x
O=C1CCCN2N=C(SCC(=O)Nc3cccc(C(F)(F)F)c3)SC2=N1	26	27	18	53*	20	0	50*
COCC(C)n1c(C)cc(C(=O)COC(=O)c2n[nH]c3ccccc23)c1C (centres undefined)	-21	-76	18	8	-53	x	x
Cc1ccccc1C1CCC2(CC1)CCN(CC[C@@H](O)c1ccccc1)C2=O (some centres undefined)	x	x	x	12	x	x	x
COCC(=O)OC1CCn2c1nc1c2C(=O)C(C)=C(NC(C)=O)C1=O (centres undefined)	73*	96*	88*	72*	90*	50*	74*
C=CCN(C(=O)[C@@H](C1CC1)[C@@H](O)c1ccc(Cl)cc1)c1ccccc1	5	x	x	2	x	x	x
COc1ccccc1C(=O)O/N=C(\N)c1ccccn1	-15	-125	-64	-29	-201	x	x
COc1ccc(-n2c(C)c(C(C)=O)c3cc(O)ccc32)cc1	48	8	59	44*	68*	10	18
